# Test system: WNK1
# Conditions: concentration: 1 μM, replicates: in singlicate; n = 1
# 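Note: KINOMEscan kinase panel screen.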
row,Structure (SMILES),%Inh
1,Nc1n[nH]c2cnc(-c3ccccc3)cc12 [SB-642124],8%
2,CN(c1ccc(NC(=O)Nc2cc(C(F)(F)F)ccc2F)cc1)c1ccnc(Nc2ccc(S(N)(=O)=O)cc2)n1 [GW809893],6%
3,CC(C)c1nc(-c2cccc(NS(=O)(=O)c3c(F)cccc3F)c2F)c(-c2ccnc(Nc3ccc(N4CCOCC4)nc3)n2)s1 [GSK2008607],3%
4,O=C(Nc1cccc(-c2nn3ncccc3c2-c2ccnc(Nc3ccccc3)n2)c1)c1c(F)cccc1F [GSK198271],2%
5,O=C(Nc1ccccc1F)NC1CCN(c2ccnc(Nc3ccc(F)cc3)n2)CC1 [GSK1379800],9%
6,Cl.c1ccc(-c2ccc3c(Nc4ccc5[nH]ccc5c4)ccnc3c2)nc1 [GW440138],0%
7,COc1ccc(CNC(=O)NC2CCN(c3ccnc(Nc4ccc(F)cc4)n3)CC2)cc1 [GSK1379788],0%
8,CN(C)Cc1ccc(-c2ccc3c(Nc4ccc(Oc5ccccn5)cc4)ccnc3c2)o1 [GW567148],17%
9,CNC(=O)c1ccccc1Nc1nc(Nc2ccc(N3CCOCC3)cc2)ncc1Cl.Cl [GSK1576028],12%
10,CCS(=O)(=O)c1ccc(OC)c(Nc2nccc(-c3c(-c4cccc(NC(=O)c5c(F)cccc5F)c4)nn4ncccc34)n2)c1 [GSK326180],17%
11,c1ccc(Oc2ccc(Nc3ccnc4cc(-c5ccc(CNCCN6CCOCC6)o5)ccc34)cc2)nc1 [GW567145],0%
12,Cc1ccc(C)c(NC(=O)NC2CCN(c3ccnc(Nc4ccc(F)cc4)n3)C2)c1 (stereo not drawn) [GSK1379720],5%
